Reference: PMC12136788
Substitutions are numbered along the chain they refer to. In all, about 5,800 sequences were measured (“enrichment r”: median about 0.54, highest 2% from about 16 on). The list comes from a sample in which the highest values are over-represented; it also holds similar and randomly drawn sequences.

B1: ENSG00000070961:be:win_1201|CDS|ENSG00000070961|bound_else_gene|NA|bound_elsewhere_windowed (ssRNA)
RNA: GGGAGUUCUACAGUCCGACGAUCAAAAGACCAUGGCUUGCUGAGUGCACACCAAUUUAUAUACAAUACUUUGUGAAGUUCUUCAUUAUUGGAGUUACAGUUUUAGUGGUCGCAGUGCCAGAAGGUCUUCCACUUGCAGUCACGCAACAGAGGAUUGAGCAUCA
B2: chr5:150401636:150402250:-|three_prime_utr|ENSG00000019582|control|control|control (ssRNA)
RNA: GGGAGUUCUACAGUCCGACGAUCCUGCUGCCCAAUCUCCAUCUGUCAACAGGGGCGUGAGGUCCCAGGAAGUGGCCAAAAGCUAGACAGAUCCCCGUUCCUGACAUCACAGCAGCCUCCAACACAAGGCUCCAAGACCUAGGCCAACAGAGGAUUGAGCAUCA
B3: chr5:40972473:40972581:+|CDS|ENSG00000112936|unk|FALSE|unique (ssRNA)
RNA: GGGAGUUCUACAGUCCGACGAUCAAAACCUUUCUACACAGUUGGUGAGAAGGUGACUGUUUCCUGUUCAGGUGGCAUGUCCUUAGAAGGUCCUUCAGCAUUUCUCUGUGGCUCCAGCCUUAAGUGGAGUCCUGAGAUGAAGAACAACAGAGGAUUGAGCAUCA
B4: ENSG00000096070:stop:overlap|stop_codon|ENSG00000096070|stop_codon|NA|stop_codon (ssRNA)
RNA: GGGAGUUCUACAGUCCGACGAUCAGAAGGAUCCUGCACACAUCUUCGCAGAACCAGUCAACUUGAGUGAGGUUUUAUAUGUUUAGGUUCCAGAUUACCUGGAAUUCAUAUCCAAGCCAAUGGAUUUUUCUACUAUGAGGCGGACAACAGAGGAUUGAGCAUCA
B5: chr15:67202635:67202736:-|3pUTR|ENSG00000103591|msi1|total|mutant (ssRNA)
RNA: GGGAGUUCUACAGUCCGACGAUCUGCCAAAAUUGCCCUUAUCAUGUUGGCUGCCUGACUUGUUUACCGGGUCCCCUUAAUUUCCGUUUUCCGCCGGAGGUUAAGGAGAAAUCUUUUUUUUCCUCAGUAUAUUGUAAGAGAGUGCAACAGAGGAUUGAGCAUCA
B6: chr6:1612588:1612689:+|3pUTR|ENSG00000054598|msi1|FALSE|unique (ssRNA)
RNA: GGGAGUUCUACAGUCCGACGAUCUUUAUUCAUGGACUUGUUUUAAAAUGUAAAUUGCAACAUAGUAAUUUAUUUUUAAUUUGUAGUUGGAUGUCGUGGACCAAACGCCAGAAAGUGUUCCCAAAACCUGACGUUAAAUUGCCUCAACAGAGGAUUGAGCAUCA
B7: chr15:67202635:67202736:-|3pUTR|ENSG00000103591|msi1|FALSE|unique (ssRNA)
RNA: B5 RNA with C66U, C67A, C83U, C84A, C90U, C91A, C93U, C94A
B8: chr1:16124349:16124452:-|3pUTR|ENSG00000142627|msi1|FALSE|unique (ssRNA)
RNA: GGGAGUUCUACAGUCCGACGAUCUUUGUUUUGUUGGACAUUUUUUUCGAAUCUUAAUUUAUUAUUUUUUUUAUAUUUAUUGUUAGAAAAUGACUUAUUUCUGCUCUGGAAUAAAGUUGCAGAUGAUUCAAACCGAUCUUGGCUCAACAGAGGAUUGAGCAUCA
B9: chr16:3436009:3436110:-|3pUTR|ENSG00000167981|unk|total|mutant (ssRNA)
RNA: GGGAGUUCUACAGUCCGACGAUCAUUAAAAUGAAGGCUCUUGCUAAAGUUAUUUUAAUUUUGUUUACGCCGUUUCUGACUUUCCGAAGGAGGAGAAUUUAUUUAUAUUUUGCCAGUUCUGCAGACAUAUCCCGGAAAGUAAAUCAACAGAGGAUUGAGCAUCA
B10: ENSG00000070961:be:win_4051|3pUTR|ENSG00000070961|bound_else_gene|NA|bound_elsewhere_windowed (ssRNA)
RNA: GGGAGUUCUACAGUCCGACGAUCAUUUCUGCUGUUGGCUGUUAAUAAUUUGGAUUAUUUAUGUUUAUAAAUGAUACAGAUCUGUUUACAAGGUUUGUAGAUACUUUUUUUGUUCCUGUUCAUAGAUGGGAAGCUUCCUUAUAACAACAGAGGAUUGAGCAUCA
B11: chr1:183143318:183143419:+|3pUTR|ENSG00000135862|msi1|total|mutant (ssRNA)
RNA: GGGAGUUCUACAGUCCGACGAUCACAUCCUGUGCCAAAGGUAUUGGUCAUUCCGAAUGUCGGCCGCCAUCCAUCAGUGCUUUCCGUUAUUAUGAGUGCCGGACACUGAGCCAUCCGUGGGUCAGGAUGCAAUUAUUUAUAAAACAACAGAGGAUUGAGCAUCA
B12: chr16:3436009:3436110:-|3pUTR|ENSG00000167981|unk|FALSE|unique (ssRNA)
RNA: B9 RNA with C69U, C70A, C83U, C84A, C131U, C132A
B13: chr3:46835109:46836203:-|three_prime_utr|ENSG00000160808|control|control|control (ssRNA)
RNA: GGGAGUUCUACAGUCCGACGAUCUGAAGGCACAAGCUGUUCCAGUAUAAUAAAGAAAAUAAUUAAAUUAAGAAAAGUUAUACUAGAAAUAAGAUAUAGGUAUGAUUAUUAUUAAUCAUUAGUUUGUAGUAUUACUUUGUUCUACAACAGAGGAUUGAGCAUCA
B14: chr3:100749155:100750494:-|three_prime_utr|ENSG00000154175|control|control|control (ssRNA)
RNA: GGGAGUUCUACAGUCCGACGAUCUGCCGCAUUCAUUUAAAGCUAUUUUGUUUACUAUGUAUAAAAGUCUACAAUCUAAUUAAUAGCAAUACUAGAUGUUUAUUAUUAGAAAAGAUUGCUGAGAGUAUUUAUCAGGUUUUACAACAACAGAGGAUUGAGCAUCA
B15: chr1:183143318:183143419:+|3pUTR|ENSG00000135862|msi1|FALSE|unique (ssRNA)
RNA: B11 RNA with C52U, C53A, C63U, C64A, C83U, C84A, C98U, C99A
B16: chr13:42886387:42888493:-|three_prime_utr|ENSG00000133106|control|control|control (ssRNA)
RNA: GGGAGUUCUACAGUCCGACGAUCCAUAUUUAAUCUCUACUGCCAGGGAAAUGCUACAUUAUUUUUCUAAUUGGAAGUAUAAUUAGAGUGAUGUUGGUAGGGUAGAAAAAGAGGGAGUCACUUGAUGCUUUCAGGUUAAUCAGACAACAGAGGAUUGAGCAUCA

Each binder was assayed against MSI1 full-length (mouse, UniProt Q61474 1-362) (assay: nsRBNS (natural sequence RNA bind-n-seq); RBNS binding buffer (assumed for nsRBNS): 25 mM Tris pH 7.5, 150 mM KCl, 3 mM MgCl2, 0.01% Triton X-100, 500 ug/ml BSA, 20 U/ml SUPERase-In, 4 C; UNK is unkempt and MSI1 is Musashi-1; names of the RNAs are library labels; protein concentration not given here; high values mean tight binding).
Sequence of MSI1 full-length (Q61474 whole entry): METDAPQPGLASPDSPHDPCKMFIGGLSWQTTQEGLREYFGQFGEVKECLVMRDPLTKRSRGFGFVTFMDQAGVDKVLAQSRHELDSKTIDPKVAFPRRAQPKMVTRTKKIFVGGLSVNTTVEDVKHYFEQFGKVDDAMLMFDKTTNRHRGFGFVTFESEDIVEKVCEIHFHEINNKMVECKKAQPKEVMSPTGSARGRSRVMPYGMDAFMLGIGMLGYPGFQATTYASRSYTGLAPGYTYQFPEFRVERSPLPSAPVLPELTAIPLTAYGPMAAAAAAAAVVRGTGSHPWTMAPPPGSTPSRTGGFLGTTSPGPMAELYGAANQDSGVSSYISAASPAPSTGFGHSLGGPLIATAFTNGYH
B1 showed a binding signal of 1.51 enrichment R. With B2 the binding signal was 0.462 enrichment R. B3 showed a binding signal of 0.339 enrichment R. B4 was tested, and the binding signal was 0.383 enrichment R. B5 gave a binding signal of 0.438 enrichment R. For B6, the binding signal was 0.311 enrichment R. B7 was tested, and the binding signal was 32.9 enrichment R. For B8, the binding signal was 4.58 enrichment R. Binder B9 has a binding signal of 0.68 enrichment R. B10 was tested, and the binding signal was 1.02 enrichment R. For B11, the binding signal was 0.319 enrichment R. B12 was tested, and the binding signal was 19.1 enrichment R. With B13 the binding signal was 24.8 enrichment R. Work on B14 yielded a binding signal of 4.63 enrichment R. In the case of B15, the binding signal is reported as 34.2 enrichment R. Work on B16 yielded a binding signal of 0.46 enrichment R.
